Hits are enriched below; roughly 2.3% of the tested compounds scored in any of these assays.
Tau fibril ThT: tau fibrillization inhibition (ThT binding) | recombinant tau K18 P301L, heparin-induced fibrillization, ThT fluorescence | Potency, µM (top dose mostly 57.4 µM), without a hit: at the highest dose activity, negative = inhibition, actives largely listed as inhibitors | actives 2.1% (n = 270,000) | AID 1460; note: potency is the fitted concentration of half-maximal effect; nearly all actives have a fitted effect of over 55% in size
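Heparin-induced (20 uM) aggregation of recombinant human K18 P301L tau, 15 uM unlabeled with 0.24 uM labeled, pH 7 acetate buffer, 6 hr at 37 C with compound. Fibrils quantified by 30 uM ThT fluorescence after 1 hr ambient incubation.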
USP1-UAF1 inh: inhibitors of human USP1/UAF1 deubiquitinase; recombinant USP1/UAF1, Ub-Rhodamine cleavage fluorescence; Potency, µM (highest dose often 57.1 µM), for the others: top-dose activity change, negative = inhibition, most hits filed as inhibitors; actives 0.23% (n = 390,000); AID 743255; note: potency is the fitted concentration of half-maximal effect; nearly all actives have a fitted effect of over 60% in size
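In this screen, compounds sit with the deubiquitinase complex (1nM) for 15 min at room temperature before Ub-Rho is added at 150nM final. Fluorescence rise is then followed for 6 reads every 60 seconds.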
Coupling enz: inhibits coupling enzyme system, counter-screen for aldolase hits | coupling enzyme system counterscreen, AmpLite Red fluorescence | activity change, negative = inhibition, % at 58.2 µM, hits read low | actives 0.67% (n = 290,000); in the data active = activity change below about -30%
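Compounds tested against the coupling enzymes alone at 57.5 uM final; readout was AmpLite Red fluorescence (525/598 nm) after 20 min at RT.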
Tau fibril FP: inhibitors of human tau fibril formation; AID 1468; K18 P301L tau heparin fibrillization, Alexa594 FP, 6 h; P10636; actives 0.39% (n = 280,000); Potency, µM (doses to about 57.7 µM), for the others: top-dose activity, negative = inhibition, most hits filed as inhibitors; note: potency is the fitted concentration of half-maximal effect; nearly all actives have a fitted effect of over 55% in size
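Compound effects on tau fibrillization are measured by Alexa 594 fluorescence polarization (ex 555, em 632 nm). K18 P301L tau is used at 15 uM with 0.24 uM labeled tracer, and 20 uM heparin induces aggregation over 6 hr at 37 C.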
Tau fluor counter: counter-screen for tau fibril formation inhibitors | tau K18 P301L Alexa594 fluorescence, heparin fibrillization | Potency, µM (titrated, usually from 57.7 µM), inactives show top-dose activity change, negative = decrease | actives 0.93% (n = 280,000); note: potency is the fitted concentration of half-maximal effect; nearly all actives have a fitted effect of over 55% in size
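Human tau K18 P301L (15 uM unlabeled, 0.24 uM Alexa 594-labeled) in 100 mM sodium acetate pH 7 with 20 uM heparin, 6 hr at 37 C. ThT 30 uM added, 1 hr ambient; Alexa 594 FP and total fluorescence read at 555/632 nm.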
Starred values were filed as active, the others as inactive; ? = inconclusive; . = no result given; [ ] = dose if it differs, or a comment. Unless noted, calls come from the whole dose curve; as a rule, active = well fitted curve in the direction sought with a large enough effect; inconclusive = small, poorly fitted or top-dose-only effect, or another doubt; inactive = no such curve, though single readings can be large; an effect the other way counts as inactive or inconclusive. % is set by controls: 0 for no effect and ±100 for the full control effect.

SMILES	Tau fibril ThT	USP1-UAF1 inh	Coupling enz	Tau fibril FP	Tau fluor counter
CN(C)c1ccc(-c2nc3ccccn3c2/N=C/c2ccc(Br)cc2)cc1	14µM*	-9%	-6	?	?
CC(=O)Nc1ccc(N2C(C(C)=O)=NN(c3ccccc3)C2c2cccs2)cc1 (stereo not drawn)	?	-20%	-1	0%	25µM*[quencher]
CCc1ccccc1NC(=O)C(C)n1nc(-c2ccc(C)c(C)c2)ccc1=O (stereo not drawn)	?	-24%	.	9%	-12%
Cc1ccc(NC(=O)c2oc3ccc(S(=O)(=O)N(C)C4CCCCC4)cc3c2C)cc1Cl	-5%	-16%	.	?	-22%
CCCn1c2ccccc2c2cnn(CC(=O)N3CCC(C)CC3)c(=O)c21	-5%	-5%	.	0%	-6%
O=C(CS(=O)c1ccc(C(F)(F)F)cc1[N+](=O)[O-])Oc1ccc(Cl)cc1 (stereo not drawn)	22µM*	?	-15	?	?
Cc1ccccc1N1CCN(S(=O)(=O)CC23CCC(CC2NC(=O)C(N)CCS(C)(=O)=O)C3(C)C)CC1 (stereo not drawn)	.	.	3	.	.
O=C(CSc1nc2cc3ccccc3cc2[nH]1)Nc1cccc(C(F)(F)F)c1	-6%	-12%	.	3.2µM*	?
N#C/C(=C/c1ccc2c(c1)OCO2)C(=O)NCCc1c[nH]c2ccccc12	13µM*	?	-3	5%	20µM*[quencher]
Cc1nc(N=Nc2cc([N+](=O)[O-])ccc2Cl)c(COP(=O)(O)O)c(C=O)c1O	.	.	0	.	.
CCOc1ccc(C2C(=O)N(C3CCCCCC3)CC(=O)N2CCC2=CCCCC2)cc1OC (stereo not drawn)	-16%	-4%	.	1%	-10%
CCOc1ccc(-c2nc(SCC(=O)Nc3ccc4c(c3)OCCO4)c(-c3ccc(F)cc3)[nH]2)cc1	-10%	-27%	.	-14%	14µM*[quencher]
N#CC1=C(N)NC(SCc2ccc(Br)cc2)=C(C#N)C12CCCCC2	-19%	-16%	-4	-12%	10µM*[quencher]
CCOC(=O)c1c(C)[nH]c(C)c1S(=O)(=O)NCC(=O)N(C)c1ccc(C)c(C)c1	-4%	-27%	.	-6%	-9%
COc1ccc(C2CC(c3ccccc3)=NN2C(=O)c2cccs2)cc1 (stereo not drawn)	-14%	-13%	1	?	7.9µM*[quencher]
N#Cc1nc(Nc2ccccc2)nc(NC2CCCCC2)n1	.	.	-4	.	.
CCCc1[nH]nc2c1C(c1cc(OC)cc(OC)c1)C(C#N)=C(N)O2 (stereo not drawn)	-12%	-12%	-12	-5%	-18%
O=C(CNc1ccc2c(c1)OCO2)N/N=C\c1cn(Cc2ccc(F)cc2)c2ccccc12	?	.	-14	11%	?
COc1cc(C2CC(=O)Nc3c2c(=O)[nH]c2ncnn32)ccc1O (stereo not drawn)	-9%	-12%	.	2%	-14%
CC(C)Oc1ccc(CNC(=O)c2cccc(NC(=O)c3nsc4ccccc34)c2)cc1	7%	-4%	.	1%	7%
Cc1ccc(NC(=O)CSc2nc(=O)n(Cc3cccnc3)c3c2CCC3)cc1F	-6%	-12%	.	-11%	-7%
O=C(Nc1ccc(Cl)cc1)c1ccc2c(c1)N(Cc1ccccc1)C(=O)c1ccccc1S2(=O)=O	5%	-15%	.	?	?
O=C(NCc1ccc2c(c1)CCN2C(=O)c1ccncc1)c1ccccc1Cl	5%	-1%	.	-6%	-1%
CCc1ccc(-n2c3nc(=O)[nH]c(=O)c-3cc3c(C)nn(-c4ccccc4)c32)cc1	1%	-8%	.	-2%	2%
CN(C)c1ccc(N2C(=O)CC(Nc3ccc(N4CCOCC4)cc3)C2=O)cc1 (stereo not drawn)	14µM*	1%	3	0%	-15%
COc1cccc(C(=O)Nc2cc(-c3ccccc3)no2)c1	-14%	?	.	?	?
O=C(Nc1cccc(C(F)(F)F)c1)c1cccnc1	0%	-1%	0	-3%	-5%
COC(=O)c1ccc([C@@H]2Nc3c(OC)ccc(C)c3[C@@H]3C=CC[C@@H]32)cc1	13µM*	-14%	.	?	?
N#CCc1ccc(NC(=O)/C=C/c2ccc([N+](=O)[O-])o2)cc1	11µM*	-21%	-6	?	-29%
C(=N\Nc1ccccn1)/c1c[nH]c2ccccc12	7.1µM*	-23%	0	9%	14µM*[quencher]

Screening results deposited in PubChem by National Center for Advancing Translational Sciences (NCATS).
